Compound activity from PubChem BioAssay.
ROC1-CUL1 inh: inhibitors of human ROC1-CUL1 ubiquitin ligase activity | in vitro K48 di-Ub FRET, acceptor:donor ratio, 45 min | inhibition, % at 10 µM | 140,000 tested, 0.6% active; in the data active = inhibition above about 25%
An asterisk follows results filed as active. Shown is part of a subset that was picked to be rich in hits.

SMILES	ROC1-CUL1 inh
CCc1ccccc1NC(=O)C1CCN(C(=O)c2ccco2)CC1	4
CCc1cc(OC)c(OC)cc1C(CC)NC(=O)c1ccco1 (stereo not given)	1
Cc1ccc(/C=C2\CCc3ccccc3C2=O)o1	-4
CC1=NN(c2ccc(C(=O)O)cc2)C(=O)/C1=C/c1cc(C(C)(C)C)c(O)c(C(C)(C)C)c1	12
O=C(CCCCC(=O)Nc1scc(-c2ccccc2)c1C(=O)O)Nc1scc(-c2ccccc2)c1C(=O)O	4
O=C(Nc1ccc2c(c1)OCO2)N1CCC(CO)(CCOc2ccccc2)CC1	7
COC(=O)c1ccc(Oc2ncnc3scc(-c4ccc(C)cc4)c23)cc1	-5
COc1ccc(C(=O)C2C(=O)C(=O)N(CCN(C)C)C2c2ccc(OCc3ccccc3)cc2)cc1 (stereo not given)	-5
O=C1C2C(c3ccc(Br)cc3)OC3(C(=O)c4ccccc4C3=O)C2C(=O)N1c1cccc([N+](=O)[O-])c1 (stereo not given)	59*
COc1ccccc1/C=N/NC(=O)c1nn(-c2ccc(Cl)cc2)c(=O)c2c(N)scc12	-1
O=C(CN1C(=O)c2ccccc2C1=O)Nc1ccc(I)cc1	-6
CC(=O)N=C1C(=O)c2c(NC(C)=O)cccc2C(=O)C1Br (stereo not given)	60*
CCOC(=O)c1c(NC(C)=O)sc(CC)c1Br	2
Cc1ccc(-c2nnc(-c3ccccc3)nc2NCCCO)cc1	1
CC(=O)c1ccc(NC(=O)/C=C/c2ccc(C)o2)cc1	7
CCC(=O)N1CCc2cc(S(=O)(=O)NC(CC(C)C)C(=O)NCCc3ccccc3)ccc21 (stereo not given)	0
COc1cc(CNC(=O)CCC2(Cc3ccc(F)c(OC)c3)CCC(=O)N2)cc(OC)c1 (stereo not given)	2
COc1cc(Br)cc(/C=C2\C(=O)NN(c3ccc(C)c(Cl)c3)C2=O)c1O	43*
CC(C)OC(=O)c1cccc(NC(=O)Cn2nnc3sc4c(c3c2=O)CCCC4)c1	5
COc1cc(NS(=O)(=O)c2ccc(NS(=O)(=O)c3ccccc3)cc2)nc(OC)n1	-5
O=C(C(C(F)(F)F)C(F)(F)F)N1CCN(Cc2ccccc2)CC1	53*
CCc1ccc(CN2CCC(N3CCC(C(=O)NCCc4ccccc4)CC3)CC2)o1	3
CCN1C(=O)N=C(Cc2cc(OC)c(OC)cc2OC)C1=O	-8
CCc1ocnc1C(=O)NCC1CCN(c2cnn(C)c(=O)c2)C1 (stereo not given)	-1
COc1cccc(/C=C2\SC(=Nc3ccc(C)c(Cl)c3)NC2=O)c1OCC(=O)O	97*
SMILES	ROC1-CUL1 inh
CCOc1cc(C2C(C(=O)c3cc4ccccc4o3)C(=O)C(=O)N2c2nnc(SCc3ccccc3Cl)s2)ccc1O (stereo not given)	33*
O=C1NN(c2ccccc2)C(=O)/C1=C/c1cc(Br)ccc1OCc1ccc(Cl)c(Cl)c1	72*
CCOC(=O)c1ccc(-c2ccc(/C=C3/C=C(c4ccccc4)N(c4ccc(-c5ccccc5)cc4)C3=O)o2)cc1	2
O=C(CN1C(=O)S/C(=C\c2cc(Cl)cc(Br)c2O)C1=O)Nc1ccccc1F	26*
CN(C)CC/C=C1\c2cc(C(=O)O)ccc2CSc2ccccc21	1
O=C1NC(=S)NC(=O)C1=Cc1ccc(-c2ccccc2Cl)o1	1
CC(=O)Nc1cccc2c1C(=O)N(c1cccc(C(=O)O)c1)C2=O	-15
CCCCOc1ccc(C(=O)C2C(=O)C(=O)N(CCCOC)C2c2ccc(O)c(OC)c2)cc1C (stereo not given)	1
CN(C)CCOc1ccc2c(c1)C(=O)c1ccccc1CS2	101*
NC(=O)c1c(NC(=O)c2cc(-c3ccccc3)nc3ccccc23)sc2c1CCCCCC2	6
Cc1cc(/C=C2/C(=N)N3C(c4ccccc4)=CSC3=NC2=O)c(C)n1-c1ccc(F)cc1	4
O=C(Nc1ccc(S(=O)(=O)N2CCCC2)cc1)Nc1cccc(Cl)c1	0
COc1cc(/C=C2\C(=O)NN(c3ccc(C)cc3)C2=O)cc(OC)c1OC	1
COc1ccc2c(c1)-c1nc(NC(=O)c3ccccc3F)sc1CC2	2
COc1ccc(OC)c(NS(=O)(=O)c2cccc3cccnc23)c1	1
COc1ccc(C(=O)NCc2cccc(F)c2)cc1OC1CCN(C(C)=O)CC1	2
CC(=O)Oc1cccc(/C=C2/C(=O)NN(c3ccc(F)cc3)C2=O)c1	20
O=C(Nc1ccc(-c2cccc(F)c2)cc1)C1CCCN(Cc2nccs2)C1 (stereo not given)	1
CCOc1ccccc1NC(=O)CSc1ncnc2sc3c(c12)CCCC3	4
CC(C)N1C(=O)/C(=C\c2ccc(N(C)C)cc2)C(=O)N(Cc2ccco2)C1=O	11
CC1=C(C#N)c2nc(N)c(C#N)c(C)c2/C1=C\c1cccc(F)c1	-4
O=C(O)c1cccc(N2C(=O)/C(=C/c3ccc4c(c3)OCO4)SC2=S)c1	-2
COc1ccc2c(c1)OC(C)CN(Cc1cc(OC)c3c(c1)OCO3)C2 (stereo not given)	-2
CCCCN=C1CCCc2ccccc2N1	5
Cc1ccc(-c2nc3c(c(SCC(=O)Nc4cccc(C(=O)O)c4)n2)Cc2cccc(C)c2O3)cc1	31*
SMILES	ROC1-CUL1 inh
C#CCOc1ccc(/C=C2\C(=O)N(c3ccc(S(N)(=O)=O)cc3)N=C2C(F)(F)F)cc1OCC	-1
O=C1S/C(=C\c2cc(Br)cc(Cl)c2O)C(=O)N1Cc1ccc(F)cc1	40*
NNS(=O)(=O)c1ccc2ccccc2c1	-1
CN1C(=O)CC(=NC(=O)c2ccc(C(C)(C)C)cc2)N(C)C1=O	-12
Cc1[nH]nc2c1C(c1cccc(I)c1)C(C#N)C(=N)O2 (stereo not given)	-5
Cc1oc(-c2cc3c(cc2Cl)OCO3)nc1CN(C)Cc1nc(-c2cccnc2)no1	-1
COc1ccc(C2C3=C(CCCC3=O)OC(=N)C2C#N)cc1COc1ccc(Cl)cc1 (stereo not given)	-8
COc1ccc(CNc2c(F)c(F)c3nc4c(cc3c2F)c(-c2ccccc2)nn4C)cc1	96*
O=C(Nc1ccc2nc(SCC(=O)N3CCOCC3)sc2c1)c1cccc(F)c1	4
Cc1nc(N2CCC(C(=O)N3CCC(O)(c4cccnc4)CC3)CC2)nc2ccc(C(C)C)cc12	12
O=C1c2ccccc2C(=O)N1CC#Cc1ccccc1	-7
Cn1ncnc1-c1ccnc(NCc2ccc(-c3ccccn3)s2)n1	-1
COCCCNc1ncnc2sc(C(=O)N3CCN(Cc4ccccc4OC)CC3)c(C)c12	-8
CCOc1cc(C2C(C(=O)c3cc4ccccc4o3)C(=O)C(=O)N2Cc2ccco2)ccc1O (stereo not given)	3
CCOc1cc(/C=C2\C(=O)NN(c3ccc(C)c(C)c3)C2=O)ccc1O	7
Cc1cc2c(cc1-c1nc3c([nH]1)c(C)nn3CC(C)C)OCO2	6
COc1ccc(CC2(CCC(=O)NC3CCCc4ccccc43)CCC(=O)N2)c2ccccc12 (stereo not given)	5
CCOC(=O)c1cnc(N2CCN(C)CC2)nc1C	4
CCN=C1CC=CC=C(C(=O)/C=C/c2cc(OC)ccc2OC)C1=O	8
Cc1cccc(NC(=O)CCn2nc(C)c3c(C)n(-c4ccccc4)nc3c2=O)c1C	-4
O=C(O)c1sc(Br)c(I)c1I	0
COc1cc(/C=C2\SC(=O)N(c3ccc(Cl)cc3)C2=O)cc(Cl)c1O	63*
C=CCOc1ccc(/C=C2\SC(=S)N(c3ccc(OC)cc3)C2=O)cc1OCC	23
CCOC(=O)c1c(C)sc(-c2c(-c3ccc(OC)c(F)c3)[nH]c3c2c(=O)[nH]c(=O)n3C)c1O	32*
CC(C)c1ccc(/C=C/c2nc(N)[nH]c(=O)c2[N+](=O)[O-])cc1	5
CC1=NN(c2cccc3ccccc23)C(=O)/C1=C\C1C(=O)NC(=O)N(c2cccc(Cl)c2)C1=O (stereo not given)	2
Cc1ccccc1C(=O)Nc1ccc(C(=O)NNC(=O)C(F)(F)F)cc1	1
O=C(O)CN1C(=O)/C(=C\c2cc(Cl)cc(Br)c2O)SC1=S	81*
